# Results as given in PubChem BioAssay.
# Calls of active or inactive are those of the source.
# Assay: PSAC antagonists in infected red cells, primary screen, cell-based, P. falciparum Indochina, OD700, 2 h (AID 1155);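 further: lysis reports solute entry through the parasite surface anion channel PSAC; channel blockers reduce lysis of infected cells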
# Details: P. falciparum Indochina infected erythrocytes, osmotic lysis OD700; higher = more signal, called active from +8 up or from −8 down
row,SMILES,z-score
1,CC(C)C[C@@H]1NC(=O)[C@H](C(C)C)NC(=O)[C@@]23C(=O)N[C@@H](Cc4ccccc4)C2[C@H](C)[C@@]2(C)O[C@H]2C3/C=C/CC/C=C/CNC1=O (stereo not given in full),0.538 (inactive)
2,CC1(C)[C@@H]2CC(C(O)C3C=CC4C(=O)N(c5ccccc5)C(=O)C4N3Nc3ccc([N+](=O)[O-])cc3)=C[C@H]1C2 (stereo not given in full),2.98 (inactive)
3,COc1ccccc1CN1C(=O)c2ccccc2[C@@]2(Cc3ccccc3N(CC(C)C)C2=O)[C@@H]1c1ccc(CO)cc1,0.215 (inactive)
4,CC1CC/C=C\[C@H]2OC34C=CCN(C(C)(C)C)C(=O)[C@H]3N(C(C)CO)C(=O)[C@@H]4C2C(=O)O1 (stereo not given in full),0.576 (inactive)
5,O=C(NCCO)C1=C[C@H](Oc2ccccc2I)[C@@H](O)[C@H](N(Cc2ccco2)C(=O)Cc2ccccc2)C1,0.799 (inactive)
6,CN(C)CCCC[C@@H]1NC(=O)[C@H]2C[C@@H](C(=O)NCCCCCCN)[C@@H](c3ccc(O)cc3)N2C1=O,0.374 (inactive)
7,COC(=O)C(CC#Cc1ccc2c(c1)[C@]1(C(=O)N2)[C@H](c2ccc(OCCO)cc2)N2[C@H](c3ccccc3)[C@H](c3ccccc3)OC(=O)[C@H]2[C@@H]1C(=O)N1CCc2cc(OC)c(OC)cc2C1)C(=O)OC,1.89 (inactive)
8,[N-]=[N+]=Nc1ccccc1[C@H]1OC(c2ccc(OCCCO)cc2)=N[C@@]1(CCS(=O)(=O)c1ccccc1)C(N)=O,28.1 (active)
9,COC(=O)[C@@]1(Cc2ccc(F)cc2)[C@H]2c3cc(C(=O)N(C)C)n(Cc4ccccc4)c3C[C@H]2CN1C(=O)c1ccccc1,0.672 (inactive)
10,COc1cc(COC(C)=O)ccc1OC(C)=O,-0.983 (inactive)
11,CN1C(=O)C2C=CC(C(O)C#Cc3ccccc3)N(N3CCCCC3)C2C1=O (stereo not given),1.09 (inactive)
12,NC(=O)NCC#Cc1ccc2c(c1)[C@]1(C(=O)N2)[C@H](C(N)=O)[C@H]2C(=O)O[C@H](c3ccccc3)[C@H](c3ccccc3)N2[C@@H]1c1ccc(O)cc1,0.436 (inactive)
13,CO[C@H]1O[C@H](CO)[C@@H](OC(=O)Nc2ccc(Oc3ccccc3)cc2)[C@H](OC(=O)Nc2ccc3c(c2)OCO3)[C@H]1OC(=O)Nc1ccc2c(c1)OCO2,0.996 (inactive)
14,CC(C)NC(=O)[C@@H]1c2ccccc2C(=O)N(C2Cc3ccccc3C2)[C@H]1c1ccc(CO)cc1,0.119 (inactive)
15,CCCc1cc2c(n1Cc1cc(F)cc(F)c1)C(C)C1CN(C(=O)c3ccccc3)C(C)(C(=O)OC)C21 (stereo not given),0.144 (inactive)
16,[N-]=[N+]=Nc1ccccc1[C@@H]1OC(c2ccc(OCCCO)cc2)=N[C@]1(CCS(=O)(=O)c1ccccc1)C(N)=O,26.1 (active)
17,O=C1c2ccccc2[C@](Cc2ccccc2I)(C(=O)NCCN2CCOCC2)[C@H](c2ccc(CO)cc2)N1Cc1ccccc1Cl,1.47 (inactive)
18,O=C(N1CCCCC1)[C@]1(Cc2ccccc2)N=C(c2ccc(OCCCO)cc2)O[C@@H]1c1ccccc1,20.6 (active)
19,CC(=O)NCCCC[C@@H]1NC(=O)[C@H]2C[C@@H](C(=O)NCCCCCCNC(=O)CS)[C@@H](c3ccc(O)cc3)N2C1=O,0.507 (inactive)
20,O=C(CS)NCCCCCCNC(=O)[C@@H]1C[C@@H]2C(=O)NCC(=O)N2[C@@H]1c1cccc(OCCO)c1,0.156 (inactive)
21,CC[C@@H]1C=C(C(=O)O)[C@H](c2ccc(Br)cc2)N1S(=O)(=O)c1ccc(C)cc1,1.06 (inactive)
22,CCOC(=O)C[C@H]1[C@H](OC(=O)c2ccccc2-c2ccccc2)[C@@H](NC(=O)CC(C)C)c2cc(OCCCO)ccc2N1C(=O)Cc1ccc(OC)cc1,0.317 (inactive)
23,CCCC[C@@H]1C[C@H]1[C@@H](NC(=O)c1cccs1)c1ccc(-c2ccccc2)cc1,0.856 (inactive)
24,COc1ccc(-c2cc3c(c(-c4ccc(Oc5ccccc5)cc4)n2)[Si](C(C)C)(C(C)C)OC3)cn1,1.54 (inactive)
25,CC(C)C(=C=CC[C@@H](O)c1ccc(OCCO)cc1)C[C@@H](O)COCc1ccccc1,-0.15 (inactive)

# Assay: osmotic lysis modulators in infected erythrocytes, primary screen, PSAC antagonist project, cell-based, P. falciparum Indochina, OD700, 3 h (AID 1156)
# Details: higher = more signal, called active from +8 up or from −8 down
row,SMILES,z-score
1,CCC(CC)C(O)C1C=CC2C(=O)NC(=O)C2N1Nc1ccc(Cl)cc1Cl (stereo not given),0.0089 (inactive)
2,C=C(CCCC)/C(=C/C[C@@H](OC(=O)c1ccncc1)c1ccc(OCCO)cc1)c1cc(C(=O)OC)ccc1OC,1.85 (inactive)
3,CO[C@H]1O[C@H](CO)[C@@H](OC(=O)Nc2cccc(F)c2)[C@H](OC(=O)Nc2ccccc2)[C@@H]1OC(=O)Nc1ccccc1,-0.476 (inactive)
4,C=C(COC)C(=O)CC[C@@H](OC(C)=O)c1ccc(CO)o1,0.195 (inactive)
5,COC(=O)[C@H](Cc1ccccc1)N1CC2=C[C@@H](C3CC3)n3c(=O)n(C)c(=O)n3[C@H]2[C@@H]1[C@@H](O)Cc1ccccc1,0.645 (inactive)
6,C=C[C@H](CO[Si](CC)(CC)CC)N(Cc1ccc(OC(C)=O)c(OC)c1)S(=O)(=O)c1ccc(Br)cc1,-0.738 (inactive)
7,C=CCOC(=O)[C@H]1[C@@H]2C(=O)O[C@@H](c3ccccc3)[C@@H](c3ccccc3)N2[C@@H](c2ccc(OCCOC(=O)[C@H]3C[C@H]4C(=O)N[C@@H](CCCCNC(C)=O)C(=O)N4[C@H]3c3ccc(O)cc3)cc2)[C@]12C(=O)Nc1ccc(I)cc12,0.675 (inactive)
8,CC(C)C(O)C1C=CC2C(=O)NC(=O)C2N1Nc1ccc(Cl)cc1Cl (stereo not given),-0.782 (inactive)
9,COc1ccc([Si](C)(C)[C@H]2[C@H](CCO)O[C@@]3(C(=O)N(Cc4ccc(N(C=O)c5ccccc5)cc4)c4ccccc43)[C@@H]2C)cc1,-0.149 (inactive)
10,CC(C)C(O)C1C=CC2C(=O)N(c3ccccc3)C(=O)C2N1Nc1ccc([N+](=O)[O-])cc1 (stereo not given),0.928 (inactive)
11,CC(C)C[C@@H]1NC(=O)[C@H](C(C)C)NC(=O)[C@@]23C(=O)N[C@@H](Cc4ccccc4)C2[C@H](C)[C@@]2(C)O[C@H]2C3/C=C/CC/C=C/CNC1=O (stereo not given in full),0.841 (inactive)
12,CC1(C)[C@@H]2CC(C(O)C3C=CC4C(=O)N(c5ccccc5)C(=O)C4N3Nc3ccc([N+](=O)[O-])cc3)=C[C@H]1C2 (stereo not given in full),2.92 (inactive)
13,COc1ccccc1CN1C(=O)c2ccccc2[C@@]2(Cc3ccccc3N(CC(C)C)C2=O)[C@@H]1c1ccc(CO)cc1,0.297 (inactive)
14,CC1CC/C=C\[C@H]2OC34C=CCN(C(C)(C)C)C(=O)[C@H]3N(C(C)CO)C(=O)[C@@H]4C2C(=O)O1 (stereo not given in full),0.545 (inactive)
15,O=C(NCCO)C1=C[C@H](Oc2ccccc2I)[C@@H](O)[C@H](N(Cc2ccco2)C(=O)Cc2ccccc2)C1,1.1 (inactive)
16,CN(C)CCCC[C@@H]1NC(=O)[C@H]2C[C@@H](C(=O)NCCCCCCN)[C@@H](c3ccc(O)cc3)N2C1=O,1.31 (inactive)
17,COC(=O)C(CC#Cc1ccc2c(c1)[C@]1(C(=O)N2)[C@H](c2ccc(OCCO)cc2)N2[C@H](c3ccccc3)[C@H](c3ccccc3)OC(=O)[C@H]2[C@@H]1C(=O)N1CCc2cc(OC)c(OC)cc2C1)C(=O)OC,0.506 (inactive)
18,[N-]=[N+]=Nc1ccccc1[C@H]1OC(c2ccc(OCCCO)cc2)=N[C@@]1(CCS(=O)(=O)c1ccccc1)C(N)=O,1.48 (inactive)

row,SMILES,z-score
1,COC(=O)[C@@]1(Cc2ccc(F)cc2)[C@H]2c3cc(C(=O)N(C)C)n(Cc4ccccc4)c3C[C@H]2CN1C(=O)c1ccccc1,0.657 (inactive)
2,COc1cc(COC(C)=O)ccc1OC(C)=O,-1.76 (inactive)
3,CN1C(=O)C2C=CC(C(O)C#Cc3ccccc3)N(N3CCCCC3)C2C1=O (stereo not given),0.83 (inactive)
4,NC(=O)NCC#Cc1ccc2c(c1)[C@]1(C(=O)N2)[C@H](C(N)=O)[C@H]2C(=O)O[C@H](c3ccccc3)[C@H](c3ccccc3)N2[C@@H]1c1ccc(O)cc1,0.471 (inactive)
5,CO[C@H]1O[C@H](CO)[C@@H](OC(=O)Nc2ccc(Oc3ccccc3)cc2)[C@H](OC(=O)Nc2ccc3c(c2)OCO3)[C@H]1OC(=O)Nc1ccc2c(c1)OCO2,0.902 (inactive)
6,CC(C)NC(=O)[C@@H]1c2ccccc2C(=O)N(C2Cc3ccccc3C2)[C@H]1c1ccc(CO)cc1,0.121 (inactive)
7,CCCc1cc2c(n1Cc1cc(F)cc(F)c1)C(C)C1CN(C(=O)c3ccccc3)C(C)(C(=O)OC)C21 (stereo not given),1.95 (inactive)
8,[N-]=[N+]=Nc1ccccc1[C@@H]1OC(c2ccc(OCCCO)cc2)=N[C@]1(CCS(=O)(=O)c1ccccc1)C(N)=O,1.26 (inactive)
9,O=C1c2ccccc2[C@](Cc2ccccc2I)(C(=O)NCCN2CCOCC2)[C@H](c2ccc(CO)cc2)N1Cc1ccccc1Cl,1.01 (inactive)
10,O=C(N1CCCCC1)[C@]1(Cc2ccccc2)N=C(c2ccc(OCCCO)cc2)O[C@@H]1c1ccccc1,0.696 (inactive)
11,CC(=O)NCCCC[C@@H]1NC(=O)[C@H]2C[C@@H](C(=O)NCCCCCCNC(=O)CS)[C@@H](c3ccc(O)cc3)N2C1=O,3.45 (inactive)
12,O=C(CS)NCCCCCCNC(=O)[C@@H]1C[C@@H]2C(=O)NCC(=O)N2[C@@H]1c1cccc(OCCO)c1,2.38 (inactive)
13,CC[C@@H]1C=C(C(=O)O)[C@H](c2ccc(Br)cc2)N1S(=O)(=O)c1ccc(C)cc1,-0.187 (inactive)
14,CCOC(=O)C[C@H]1[C@H](OC(=O)c2ccccc2-c2ccccc2)[C@@H](NC(=O)CC(C)C)c2cc(OCCCO)ccc2N1C(=O)Cc1ccc(OC)cc1,0.587 (inactive)
15,CCCC[C@@H]1C[C@H]1[C@@H](NC(=O)c1cccs1)c1ccc(-c2ccccc2)cc1,-0.398 (inactive)
16,COc1ccc(-c2cc3c(c(-c4ccc(Oc5ccccc5)cc4)n2)[Si](C(C)C)(C(C)C)OC3)cn1,0.208 (inactive)
17,CC(C)C(=C=CC[C@@H](O)c1ccc(OCCO)cc1)C[C@@H](O)COCc1ccccc1,0.776 (inactive)
